# In the library only some 3.3% were active in any assay of this set; here they are far more common.
# Anthrax LF inh2: anthrax lethal factor protease inhibition. AID 588501. 360,000 compounds, 0.12% hits. multiplex microsphere protease cleavage assay, LF. inhibition, % at 10 µM; further: plate controls were buffer without enzyme for full effect and enzyme alone for no effect
# MazEF act: activators of E. coli MazEF toxin-antitoxin RNase; FAM/BHQ RNA-DNA oligo cleavage fluorescence, 5 h; 350,000 compounds, 0.32% hits; P0AE70; activation, % at 20 µM; in the data active means activation above about 50%
# Target sequence (P0AE70 whole entry, looked up): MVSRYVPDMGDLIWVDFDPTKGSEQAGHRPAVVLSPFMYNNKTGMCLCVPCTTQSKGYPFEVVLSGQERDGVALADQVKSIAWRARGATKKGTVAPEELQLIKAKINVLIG
# PriA SSB inh: inhibitors of Klebsiella pneumoniae PriA binding to SSB C-terminal tail; AlphaScreen SSBct-PriA binding, biotinylated peptide; inhibition, % at 33 µM; 430,000 compounds, 0.6% hits; AID 1272365; in the data active means inhibition mostly above about 37%, no sharp cut-off; inactive means mostly below about 20%;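 further: plate controls were negative control peptide for no effect and reference peptide for full effect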
# BoNT-F LC inh: blocks Botulinum neurotoxin F light chain protease. Multiplex microsphere protease cleavage assay, flow cytometry. inhibition, % at 10 µM. 360,000 compounds, 0.22% hits; in the data active means inhibition above about 35%, passing the limit was not always enough; inconclusive means no clear call, values can overlap the other calls; further: plate controls were buffer without enzyme for full effect and enzyme alone for no effect
# Bead autofluor: compound fluorescence in toxin protease inhibitor counterscreen | compound autofluorescence counterscreen, microsphere flow cytometry; active compounds read high | 360,000 compounds, 3.1% hits | AID 624483 | fluorescence intensity (concentration not given with the values); in the data active means fluorescence intensity above about 16000; inconclusive means no clear call, values can overlap the other calls
# BoNT-A LC inh2: inhibitors of Botulinum neurotoxin A light chain protease; multiplex microsphere protease substrate cleavage, flow cytometry; inhibition, % at 10 µM; 360,000 compounds, 0.17% hits; further: plate controls were buffer without enzyme for full effect and enzyme alone for no effect
# * hit, by the source's call; i = inactive; ? = inconclusive; / = no result shown; ! = repeats disagree. Unless noted, no stated cut-off is given here; in the data, active means inhibition above about 30%; inconclusive means no clear call, values can overlap the other calls; inactive means below that.
SMILES,Anthrax LF inh2,MazEF act,PriA SSB inh,BoNT-F LC inh,Bead autofluor,BoNT-A LC inh2
COc1ccc(-c2nn3c(C4CCCCC4)nnc3s2)cc1OC,-3.2,9.0,-12.9,2.2,16665*,-0.4
COCCn1c(SCC#N)nnc1-c1ccccc1O,-6.0,3.5,-13.7,-5.6,20776*,-3.0
CCCN1CCCc2cc(CCNS(=O)(=O)c3cccc(F)c3)ccc21,/,/,65.0*,/,/,/
N#CC1=C(N)N(c2ccccc2)C2=C(C(=O)CCC2)C1c1ccsc1 (centres undefined),0.9,6.7,7.5,-3.2,16252*,0.0
O=C(CSc1ncn(-c2ccccc2)n1)Nc1ccc2c(c1)OCCO2,-0.1,7.4,-13.1,-2.4,24180*,-0.6
COc1ccc(N2C(=O)CCC(C(=O)c3ccccc3)=C2C)cc1,-2.5,-4.6,-17.9,7.5,19774*,?
O=C(Cn1nnc(-c2ccc(OCc3ccccc3F)cc2)n1)N1CCOCC1,-2.3,-4.5,-13.9,-2.4,22617*,-0.3
CSc1ccccc1CN1CCC(CNC(=O)c2cc(C3CC3)on2)CC1,/,/,6.0,/,/,/
Cc1ccc(N2CCN(C(=O)N3CCCC3)CC2)cc1C,-3.2,1.5,-11.7,2.3,16586*,0.0
CCOC(=O)c1cnn2ccc(NC(=O)c3cn(C)nc3OC)cc12,/,/,-6.0,/,/,/
O=C(N/N=C\c1ccc(-c2ccc([N+](=O)[O-])cc2)o1)c1ccc2c(c1)OCO2,-0.8,86.3*,/,-3.6,8711,2.0
COc1ccc(C(=O)N2CCN(c3ccc(NC(=O)Cc4ccccc4)cc3)CC2)cc1,-3.9,-17.9,4.1,-4.8,5722,-1.0
COc1ccc(N2C[C@@H](C(=O)O)CC2=O)cc1OC,/,/,-12.0,/,/,/
CCCCOC(=O)CNc1n[nH]c(=S)[nH]c1=O,0.0,-0.6,-5.9,6.2,21415*,?
COc1ccccc1-c1noc(-c2ccccc2C(=O)Nc2ccccc2)n1,-1.2,23.6,-12.0,4.8,4282,1.2
CSc1ccc([C@@H](O)CNC(=O)C2CC2)cc1,/,/,-1.0,/,/,/
Cc1ccsc1C=NNc1nc(=O)[nH]nc1C,/,/,66.5*,/,/,/
Cc1ccc(OCc2ccc(C(=O)NN)o2)c([N+](=O)[O-])c1,9.2,9.0,-7.5,?,4140,2.1
COc1ccccc1NC(=O)COc1cccc(-n2cnnn2)c1,-0.6,2.1,-5.5,-10.1,18765*,-6.3
CCOc1ccc(OCCCC(=O)O)cc1,-2.2,4.3,-6.8,-0.8,20482*,0.4
C=CCn1c(O)c(C(CC)=NCCCO)c(=O)[nH]c1=O,1.9,2.9,-9.2,-2.8,3273,-0.6
O=C(CCCc1nc(-c2ccccc2)no1)NCc1cccnc1,-0.1,1.4,-13.9,-8.3,24495*,?
O=C1CC(N2CCN(C/C=C/c3ccccc3)CC2)C(=O)N1Cc1ccc(N2CCCC2=O)cc1 (centres undefined),-7.3,-7.0,-10.4,-2.5,19939*,0.4
O=C(CCS(=O)(=O)c1ccccc1)N1CCSC(c2ccccc2Cl)CC1 (centres undefined),/,/,1.0,/,/,/
Cc1nnc(-c2cnn(-c3ccccc3)c2N)n1Cc1ccncc1,0.4,0.5,-2.6,-1.6,20279*,?
SMILES,Anthrax LF inh2,MazEF act,PriA SSB inh,BoNT-F LC inh,Bead autofluor,BoNT-A LC inh2
COc1ccc(-c2noc(CCC(=O)NCCc3ccccc3)n2)cc1,-7.1,3.2,7.4,-8.9,3869,-1.8
CCCNC(=S)Nc1ccc2nc(-c3ccccn3)c(-c3ccccn3)nc2c1,7.6,-18.4,6.0,-1.4,21151*,?
Cc1cccc(OC(=O)C2C(c3ccccc3)C(C(=O)O)C2c2ccccc2)c1 (centres undefined),-0.8,2.6,-6.8,5.6,15795,2.8
O=C(Nc1cccc2cccnc12)c1ccc2c(c1)OCCO2,-8.1,6.2,-39.9,-3.9,23021*,?
CCN(CC)CCCn1c(=S)[nH]c2cc(OC)c(OC)cc2c1=O,-1.1,-0.4,1.8,-7.8,22782*,?
O=C(O)CCCC(=O)OCCCCc1cccs1,-0.8,3.4,-5.2,1.9,19404*,?
O=C(O)C1CCCCC1C(=O)Nc1ccc(F)c(F)c1 (centres undefined),-0.3,5.4,-2.2,-9.6,2409,-0.2
CN1C(=CC=[N+](C)c2ccccc2)C(C)(C)c2ccccc21,/,/,-5.1,/,/,/
Cc1ccc(C2CC(c3cc(Br)ccc3O)=NN2)cc1 (centres undefined),/,/,2.0,/,/,/
CC(C)(C)NC(=O)c1nn2c(C(F)(F)F)cc(-c3ccccc3)nc2c1Br,-17.0,1.5,-3.9,?,3602,6.3
COC(=O)C1=CN(CC2CCCO2)C=C(C(=O)OC)C1c1ccsc1 (centres undefined),0.2,4.2,-7.3,1.9,22638*,0.9
Cc1ccc(S(=O)(=O)c2nc(-c3ccccc3)oc2SCC(N)=O)cc1,/,/,13.0,/,/,/
CCCn1nnnc1-c1ccc(Cl)cc1,-1.4,2.3,-0.9,-3.5,19416*,-0.1
Cc1ccc(Cl)c(OCCCCN(C)Cc2ccccc2)c1,-2.9,-7.9,-24.5,-3.1,22668*,?
Cc1ccc(-n2c(CSc3nc(C)cc(C)n3)nnc2SCC(=O)NCc2ccco2)cc1,-0.7,3.5,2.3,2.2,22159*,?
Cn1c(C(F)(F)F)nn(CC(=O)OCc2ccccc2)c1=O,/,/,-3.0,/,/,/
Cc1ccc(/C=C/S(=O)(=O)Nc2ccccc2Cc2nc(-c3ccncc3)no2)cc1,/,/,-9.0,/,/,/
CC(=O)Nc1cc(-c2nn(C)c(=O)c3ccccc23)ccc1N1CCCCC1,-2.2,-4.0,-2.5,3.2,16582*,-0.2
O=C(O)CC(CC(=O)Nc1nncs1)c1ccccc1 (centres undefined),0.5,5.0,-4.7,-4.9,3227,-0.7
O=C(Cn1cc([N+](=O)[O-])cn1)Nc1ccn(Cc2c(F)c(F)c(F)c(F)c2F)n1,-1.1,-11.6,-9.9,-1.2,22598*,0.5
COCCCNC(=O)c1c(NC(=O)c2ccco2)n(Cc2ccccc2)c2nc3ccccc3nc12,12.5,-2.4,11.9,10.5,2513,20.1
COc1cccc(-c2nn3c(-c4ccccn4)nnc3s2)c1,-6.6,-1.7,8.3,2.9,19346*,?
Cc1cc2oc(C(=O)N(Cc3ccc(N(C)C)cc3)CC3CCCO3)c(C)c2cc1C (centres undefined),-3.8,5.3,49.6*,-2.7,5183,1.3
O=C(CSc1ncc(S(=O)(=O)c2cccc(C(F)(F)F)c2)c(=O)[nH]1)Nc1ccc(F)cc1,/,/,-10.0,/,/,/
Cn1c2ccccc2c2nnc(SC3CCOC3=O)nc21 (centres undefined),0.5,6.6,-2.5,-0.5,23365*,-0.2
SMILES,Anthrax LF inh2,MazEF act,PriA SSB inh,BoNT-F LC inh,Bead autofluor,BoNT-A LC inh2
CC(C)N(C(=O)CSc1nnc(C2CCCCC2)n1N)c1ccccc1,/,/,15.0,/,/,/
Cc1ccc(S(=O)(=O)N2CCC(C(=O)N3CC4(C)CC3CC(C)(C)C4)CC2)cc1 (centres undefined),/,/,13.0,/,/,/
CCCCN1C(=O)NC(=O)C2(Cc3c(nc4c(C)cccn4c3=O)N3CCc4ccccc4C32)C1=O (centres undefined),-7.5,2.1,-13.5,-0.3,9271,-0.7
CC1CCN(S(=O)(=O)c2ccc(S(=O)(=O)NCC3COCCO3)cc2)CC1 (centres undefined),1.1,6.5,1.3,-0.7,23033*,-2.2
CNC(=O)Cc1ccc(-n2c(=O)c3ccccc3n(CC(=O)Nc3ccc(C)c(C)c3)c2=O)cc1,/,/,-11.0,/,/,/
O=C(CC1CCCC1)N1CCN(Cc2nc(-c3ccc(F)cc3)cs2)CC1,/,/,-2.0,/,/,/
CCOC(=O)SC1=N/C(=C\c2ccc(N(C)C)cc2)C(=O)S1,20.3,-11.3,6.9,13.5,19076*,23.5
C=CCNC(=O)c1ccc(N(CC=C)S(C)(=O)=O)cc1,-3.1,1.4,-22.4,11.6,4837,0.6
Cc1noc(C)c1COC(=O)c1cc2c(C)nn(-c3ccc(F)cc3)c2s1,-5.4,-27.1,3.1,0.4,2922,-0.5
O=C1CC2(CCN(C(=O)Cc3ccc(F)cc3)CC2)Oc2ccccc21,/,/,-8.0,/,/,/

# From PubChem
